According to PubChem BioAssay AID485346 (Sanford-Burnham Center for Chemical Genomics, 2010):
Among all 330,000 compounds or so, about 10,000 (3%) were called active. What follows is part of a selection rich in actives, with near analogues and random picks from the rest. Values without a mark were called inactive.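 Rule for the calls: active = inhibition of at least 50% at 8 µM in the primary screen; inactive = the rest.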

target: Protein Mdm4 (Homo sapiens) + E3 ubiquitin-protein ligase Mdm2 (Homo sapiens) (UniProt O15151+Q00987); assay: inhibitors of human Mdm2-MdmX association, primary screen, cell-based, luminescence, split luciferase, SaOS-2, uHTS (AID 485346); details: SaOS-2 split-luciferase Mdm2/MdmX complementation, at 8 µM, hits give high values
Sequence (O15151 whole entry, looked up): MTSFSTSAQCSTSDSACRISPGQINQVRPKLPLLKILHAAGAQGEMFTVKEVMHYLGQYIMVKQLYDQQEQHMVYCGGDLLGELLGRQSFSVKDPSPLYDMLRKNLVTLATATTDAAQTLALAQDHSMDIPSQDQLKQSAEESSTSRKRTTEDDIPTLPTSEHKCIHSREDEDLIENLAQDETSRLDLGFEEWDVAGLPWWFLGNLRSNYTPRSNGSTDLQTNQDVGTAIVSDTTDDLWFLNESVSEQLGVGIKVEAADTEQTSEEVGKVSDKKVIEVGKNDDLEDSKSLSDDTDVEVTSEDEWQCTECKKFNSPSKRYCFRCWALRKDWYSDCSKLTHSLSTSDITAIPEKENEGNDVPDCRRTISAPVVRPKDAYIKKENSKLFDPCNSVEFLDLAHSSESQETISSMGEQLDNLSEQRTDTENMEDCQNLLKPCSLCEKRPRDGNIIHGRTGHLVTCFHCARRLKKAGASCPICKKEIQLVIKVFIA
Sequence (Q00987 whole entry, looked up): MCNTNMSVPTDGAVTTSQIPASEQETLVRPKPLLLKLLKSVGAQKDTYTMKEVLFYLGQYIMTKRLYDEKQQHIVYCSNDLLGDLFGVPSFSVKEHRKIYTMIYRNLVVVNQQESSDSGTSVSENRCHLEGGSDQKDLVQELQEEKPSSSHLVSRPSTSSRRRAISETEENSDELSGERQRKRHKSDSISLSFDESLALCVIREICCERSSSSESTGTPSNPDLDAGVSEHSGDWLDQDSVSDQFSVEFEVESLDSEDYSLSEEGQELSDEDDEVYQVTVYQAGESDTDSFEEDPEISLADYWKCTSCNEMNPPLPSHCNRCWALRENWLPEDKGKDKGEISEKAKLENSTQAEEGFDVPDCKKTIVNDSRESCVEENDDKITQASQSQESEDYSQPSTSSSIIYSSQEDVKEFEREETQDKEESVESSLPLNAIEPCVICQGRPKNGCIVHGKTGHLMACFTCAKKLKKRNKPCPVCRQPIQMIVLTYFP

SMILES | inhibition
COC(=O)Nc1ncc(CN2C(=O)c3ccccc3C2=O)s1 | 12.4%
O=C(/C=C/c1ccc(Cl)c([N+](=O)[O-])c1)c1ccc(O)cc1 | 98.7% (active)
Cc1c(Br)c([N+](=O)[O-])nn1CC(=O)Nc1sc2c(c1C(=O)OC(C)C)CCC(C)C2 (stereo unspecified) | 23.2%
Cn1cc(S(=O)(=O)NC(c2ccccc2)c2ccccc2)c(=O)n(C)c1=O | 7.36%
CCOC(=O)/C(C#N)=C\c1c(C)cc(C)c(COC(C)=O)c1C | 14.2%
CCCSc1ccc([C@H]2N[C@@](Cc3ccccc3)(C(=O)OC)[C@H]3C(=O)N(C)C(=O)[C@@H]23)cc1 | 42.6%
Brc1ccc(CN2CC[C@H]3C=CCc4cccc(c43)C2)cc1 | 3.41%
O=c1[nH]c(CCl)nc2cc(-c3ccc(Cl)cc3)sc12 | 80.8% (active)
CSc1ncc(Sc2ccccc2)c(C(=O)O)n1 | 8.72%
O=C(NC1CCc2ccccc21)C12CN(Cc3ccccc3)CC1C(c1cccc([N+](=O)[O-])c1)=NO2 (stereo unspecified) | 0.069%
O=C(NCCCCO)C(F)(F)C(F)(F)C(F)(F)C(=O)NCCCCO | -22.9%
Cc1ccc(S(=O)(=O)Nc2ccc3ncccc3c2)cc1 | 19.7%
O=C(CNC(=O)c1ccccc1)Oc1ccc([N+](=O)[O-])cc1 | -9.24%
COc1ccc(/C=C/C(=O)Nc2ccc(C34CC5CC(CC(O)(C5)C3)C4)cc2)cc1OC | 59.1% (active)
COc1ccc(NC(=O)CN(C)C(=O)c2cc(-c3ccc(C)o3)nc3ccccc23)cc1 | 30.3%
CCCNC(=O)OC[C@H]1O[C@H](CCO/N=C/[C@@H](NS(=O)(=O)c2ccc(C)cc2)[C@H](C)/C=C/CC(=O)OC)C=C[C@@H]1Oc1ccc(OC)cc1 | 20.8%
CCN(CC(=O)Nc1ccc(OC)cc1)C(=O)CSCc1ccc(C)cc1 | 20.5%
Oc1c(CN2CCCC2)cc(COCc2ccccc2)c2cccnc12 | 75.7% (active)
Cc1ccccc1NC(=O)CN1C(=O)N/C(=C\c2cccn2-c2cccc(C(=O)O)c2)C1=O | 11.8%
COc1ccccc1CCNC(=O)C1CCN(C(=O)/C=C/c2ccccc2)CC1 | -2.9%
CCC(=O)N(CCc1ccccc1)Cc1cc2cc(C)ccc2[nH]c1=O | -5.57%
CCOC(=O)c1ccc(NC(=O)c2c(NCc3ccccc3)[nH]c(=O)[nH]c2=O)cc1 | 73.2% (active)

SMILES | inhibition
COc1ccc(C(CCN(Cc2ccc(OC)c(OC)c2)C(=O)CCl)c2ccccc2)cc1 (stereo unspecified) | 100% (active)
Cc1ccc(C(=O)O)cc1S(=O)(=O)NCC1CCCO1 (stereo unspecified) | -63.3%
COc1c(N2CCN(C(=S)Nc3ccccc3F)C(C)C2)c(F)cc2c(=O)c(C(=O)O)cn(C3CC3)c12 (stereo unspecified) | -14.1%
Cc1nc(Nc2ccc3c(c2)OCCO3)c2nnn(Cc3ccccc3Cl)c2n1 | 32.4%
COCCn1cnc2c1c(=O)n(Cc1ccc(Br)cc1)c(=O)n2Cc1ccccc1 | 31.5%
O=P(O)(CN1CCCCCC1)C1Cc2ccccc2C1 | 10.7%
COc1ccc(NC(=O)c2cccc3c2C(=O)N(CC2CCCO2)C3)cc1OC (stereo unspecified) | -24.7%
COc1ccc(-c2cc(C(=O)N(C)CC(=O)Nc3ccccc3Cl)c3ccccc3n2)cc1OC | 54.1% (active)
CC(=O)N(CCCN(C)C)c1nc2ccc(C)cc2s1 | -16.8%
CCOC(=O)c1c(-c2ccc(C)cc2C)csc1NC(=O)CSc1nnnn1C | 73.7% (active)
O=C(CNC(=O)C12CC3CC(CC(C3)C1)C2)OCC(=O)N1CCCCC1 | 19.2%
CSc1nc2ccc(NC(=O)c3c(F)cccc3F)cc2s1 | -79.2%
CCOc1ccccc1NC(=O)Cn1nnc(C(=O)NCc2cccs2)c1N | 61.5% (active)
O=C(CSc1ccccc1)Nc1nnc(/C=C/c2ccccc2)s1 | -2.82%
OC(CNCc1ccc2c(c1)OCO2)COc1ccccc1 (stereo unspecified) | -15.2%
CCCC(=O)Nc1ccc(C(=O)N/N=C/c2ccc[nH]2)cc1 | 70.3% (active)
COc1ccc(-c2n[nH]c(C)c2-c2ccc(OC)c(OC)c2)c(O)c1 | 62.5% (active)
C/C(=C(\C#N)C(=O)NCCCN1CCOCC1)N(C)C | 13.1%
N/C(=N\OC(=O)N1c2ccccc2Sc2ccccc21)c1ccc(Br)cc1 | 53.2% (active)
CCC(=O)c1ccc(OCC(O)Cn2nc(C)c(C(C)=O)c2C)cc1 (stereo unspecified) | 4.82%
O=C(c1ccc(-n2cnnn2)cc1)N1CCN(C(c2ccccc2)c2ccccc2)CC1 | 12.3%
O=C(CN1CCCCCC1)NCCN1C(=O)S/C(=C\c2ccccc2Cl)C1=O | 3.22%

SMILES | inhibition
CCC1CCC2(CC1)NC(=O)N(CC(=O)Nc1ccc(OC)cc1)C2=O (stereo unspecified) | 18.6%
O=c1[nH]c(CN2CCOCC2)nc2cc(Cl)ccc12 | -2.08%
C#CCOCCOCCOCCNc1nc(N2CCN(C(=O)CCCCCCCCCCNC(=O)[C@H]([C@@H](C)CC)n3cc(CCCCN=C(N)N)nn3)CC2)nc(N2CCN(C(=O)CCCCCCCCCCNC(=O)[C@H](CO)n3cc(CCCSC)nn3)CC2)n1 | 12.1%
Cc1ccc(S(=O)(=O)N2CCC(N3CCCCCC3)CC2)cc1 | 1.35%
C=CCN1CC(C)/C(=N\O)CC1C (stereo unspecified) | 24.4%
Cc1ccc(S(=O)(=O)N2[C@@H](c3ccc(Br)cc3)C(C(=O)O)=C[C@H]2CC2CCCC2)cc1 | 30.4%
COc1ccc(N2CCN(S(=O)(=O)CCNC(=O)C34CC5CC(CC(C5)C3)C4)CC2)cc1 | 17.2%
COc1cc(OC)c(C(=O)NNC(=O)c2ccccc2-n2cccc2)cc1OC | 12.8%
COC(=O)C1=C(C(=O)OC)[C@@H]2N(C)c3ccccc3[C@@]23C[C@@H](C(=O)OC)N(C(=O)c2ccco2)C3=N1 | 30%
CC(C(=O)O)N1C(=O)c2cccc3cccc1c23 (stereo unspecified) | 14.4%
Cn1nccc1C(=O)NC1CCCc2c1cnn2-c1ccc(F)cc1F (stereo unspecified) | 26.9%
O=c1c2c(ncn1Cc1ccccc1)nc1n2CCC1 | 19.7%
CC(C)[C@@H]1COC(c2cccc(C3=N[C@H](C(C)C)CO3)c2)=N1 | -13.9%
COC(=O)C1CCN(C(=O)COC(=O)c2cc(S(=O)(=O)N3CCOCC3)ccc2C)CC1 | 1.32%
CCN(CC)c1ccc(/C=N/NC(=O)c2cnccn2)c(O)c1 | 72.8% (active)
CC(C)OCCCNC(=O)CN1C(=O)/C(=C/c2ccccc2F)Oc2ccccc21 | 13.4%
CC1(C(=O)NNC(=S)NCC2CCCO2)CC1(Cl)Cl (stereo unspecified) | 9.98%
Cc1cc(CNCc2c(C(=O)N(C)Cc3ccccc3)nc3ccccn23)nn1C | 35.1%
Nc1cccc(CCc2nc3ccccc3[nH]2)c1 | -30.8%
COCCC(=O)Nc1ccc2c(c1)CN(C(=O)CCOC)CC2 | 8.33%
O=C(/C=C/c1cccc([N+](=O)[O-])c1)OCC(=O)N1CCOCC1 | 9.38%
N#Cc1c(NCCO)ccc([N+](=O)[O-])c1NCCO | -1.81%

SMILES | inhibition
COc1ccc(C2CC(c3ccccc3)=NN2C(=O)c2ccc(Cl)c([N+](=O)[O-])c2)cc1 (stereo unspecified) | 88.8% (active)
COc1cccc(CNC(=O)Cc2csc(Nc3nc(=S)[nH]c4ccccc34)n2)c1 | 60.5% (active)
O=C(CC1SC(N2CCCC2)=NC1=O)Nc1ccc(C(=O)NCCc2ccc(F)cc2)cc1 (stereo unspecified) | 33.7%
CCC(NC(=O)c1cc(COc2ccc(F)c(F)c2)on1)c1ccncc1 (stereo unspecified) | 5.8%
Cc1c(Cl)c([N+](=O)[O-])nn1Cc1ccc(C(=O)N/N=C\c2cc(Cl)ccc2O)o1 | 68.9% (active)
Cc1cccc([C@H]2[C@@H]3C=CC[C@@H](C)[C@@H]3C(=O)N2Cc2ccccc2)c1 | 16.7%
COc1cccc(/C=N/NC(=O)c2[nH]nc3c2CCc2ccccc2-3)c1O | 74.6% (active)
CC[n+]1cc(C)ccc1/C=C/c1ccc(N(C)C)cc1 | 81.1% (active)
CC(C)CCN(C(=O)c1csnn1)C(C(=O)NC1CCCC1)c1ccccc1 (stereo unspecified) | 1.25%
COc1ccc(C2C(C#N)=C(/N=C/N3CCOCC3)OC3=C2C(=O)CC(C)(C)C3)cc1OC (stereo unspecified) | -7.65%
COc1ccc(-c2nc3cnccn3c2NC2CCCCC2)cc1-c1cccc(Cl)c1 | 34.9%
O=c1c(-c2cccc(Cl)c2)c[nH]n1-c1ccccc1 | -13.8%
COc1ccc(CCNC(=O)COC(=O)Cc2cccc(F)c2)cc1 | 5.4%
Cc1c(CN2CCC(CO)(CCOc3ccccc3)CC2)[nH]c2ccc(Cl)cc12 | 89.6% (active)
O=C(NN1CCOCC1)c1cccc(F)c1 | 6.11%
Cc1csc(NC(=O)c2ccc(C)s2)n1 | -81.3%
COc1ccccc1NC(=O)CCC(=O)N1CC(C)Oc2ccc(C)cc21 (stereo unspecified) | 13.9%
S=c1[nH]c(-c2cccs2)cn1-c1ccccc1 | -16.2%
O=C(COC(=O)Cc1ccccc1F)NCCc1ccccc1 | 6.62%
O=C(Nc1ccc(Cl)cc1)Nc1ccc(C(=O)N2CCOCC2)cc1 | 9.36%
